Measurements: PubChem BioAssay (Tox21)
Inconclusive results are not listed. The source made the active and inactive calls. Unless noted, the call rests on the fitted dose curve; in most records, active means well fitted curve in the direction sought with a large enough effect in the repeat runs; inconclusive means weak or mixed curves; inactive means no such curve, though single readings can be large; an effect the other way counts as inactive or inconclusive.

What was measured:
[1] = qHTS assay to identify small molecule HDAC inhibitors (AID 1259364); further: top concentration of the series differs between compounds; nearly all actives have a fitted effect of over 45% in size
Procedure, shortened: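 Luminescence read after 30 min room-temperature HDAC-Glo incubation measures cellular class I/II HDAC activity. Compounds were applied for 2 hr at 37 C to HCT-116 wild-type cells seeded the day before.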

[2] = qHTS assay to identify small molecule HDAC inhibitors - cell viability counter screen (AID 1259365); further: series mostly up to about 92 µM; nearly all actives have a fitted effect of over 50% in size
Procedure, shortened: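 Following a 2hr exposure of overnight-plated wild-type HCT-116 cells to DMSO-delivered compounds, CellTiter-Glo was added and luminescence recorded after 30min at room temperature.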

[3] = qHTS assay to identify small molecule agonists of the sonic hedgehog signaling (Shh) pathway - cell viability counter screen (AID 1259366); further: nearly all actives have a fitted effect of over 50% in size
Procedure, shortened: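 After a 4hr attachment at 37C, NIH/3T3 cells bearing an integrated Gli1-driven luciferase reporter were dosed with compounds. Treatment lasted 24hr, with the final hour including CellTiter-Fluor for a fluorescence viability measurement.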

[4] = qHTS assay to identify small molecule antagonists of the sonic hedgehog signaling (Shh) pathway - cell viability counter screen (AID 1259367); further: nearly all actives have a fitted effect of over 55% in size
Procedure, shortened: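 Tox21 library chemicals were tested on a Gli1-Luc NIH/3T3 clone (2,000 cells/well) stimulated by conditioned medium; viability was quantified as fluorescence from CellTiter-Fluor reagent added at 23 hr.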

[5] = qHTS assay to identify small molecule agonists of the sonic hedgehog signaling (Shh) pathway (AID 1259368; calls by dose curve;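 further: NIH/3T3-derived 3T3Gli1-Luc cells carrying a stable Gli1-driven firefly luciferase reporter; series mostly up to about 92 µM; nearly all actives have a fitted effect of over 15% in size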)
Procedure, shortened: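 Luminescence was read after 30 min at room temperature with luciferase reagent. Before that, 3T3Gli1-Luc cells (NIH/3T3 clone, stable Gli1-Luc reporter; 2,000/well) were exposed to compounds for 24 hr at 37C, 5% CO2, compounds being added 4 hr post-plating.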

[6] = qHTS assay to identify small molecule antagonists of the sonic hedgehog signaling (Shh) pathway (AID 1259369; calls by dose curve; further: nearly all actives have a fitted effect of over 45% in size)
Procedure, shortened: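 Antagonist mode: compound added to 3T3 Gli1-Luc cells followed by conditioned-medium stimulation, 24 h at 37 C, 5% CO2. Inhibition taken as loss of Gli1-driven luciferase luminescence.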

[7] = target: Estrogen receptor beta (Homo sapiens) (UniProt Q92731); assay: qHTS assay to identify small molecule agonists of the estrogen receptor beta (ER-beta) signaling pathway (AID 1259377; active means well fitted activation curve with a large enough effect in the signal ratio in the repeat runs, not every such curve was filed as active; the % refers to the signal ratio)
Procedure, shortened: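 In HEK293T cells bearing a UAS-beta-lactamase reporter under ER-beta control, DMSO-delivered compounds were incubated for 16 hr at 37C. Activity was detected as fluorescence 2 hours after LiveBLAzer B/G FRET substrate addition.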

[8] = target: Estrogen receptor beta (Homo sapiens) (UniProt Q92731); assay: qHTS assay to identify small molecule antagonists of the estrogen receptor beta (ER-beta) signaling pathway (AID 1259378; active means well fitted inhibition curve with a large enough effect in the signal ratio in the repeat runs, not every such curve was filed as active; the % refers to the signal ratio)
Procedure, shortened: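 ER-beta-UAS-bla HEK293T cells in 2% charcoal-stripped FBS medium treated with compound plus 1nM final 17-beta-estradiol for 16 hr at 37C. Beta-lactamase reporter read by FRET substrate fluorescence after 2 hours at room temperature.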

[9] = qHTS assay to identify small molecule agonists of the androgen receptor (AR) signaling pathway in the presence of an antagonist - cell viability counter screen (AID 1259379);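 further: MDA-kb2 human breast cancer cells carrying an MMTV luciferase reporter; series mostly up to about 92 µM; nearly all actives have a fitted effect of over 25% in size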
Procedure, shortened: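 Cytotoxicity counter-screen run in the same wells as the nilutamide-challenged (3.0 µM final) AR agonist assay in MDA-kb2 cells. Compounds tested at 15 concentrations for 16 h, 37 °C without CO2; CellTiter-Fluor fluorescence read.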

[10] = qHTS assay to identify small molecule antagonists of the estrogen receptor beta (ER-beta) signaling pathway - cell viability counter screen (AID 1259382); further: series mostly up to about 92 µM; nearly all actives have a fitted effect of over 55% in size
Procedure, shortened: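 Cytotoxicity was measured in the same wells by CellTiter-Glo luminescence after 30 min at room temperature. Cells were ER-beta-bla HEK293T in charcoal-stripped serum, given compound together with 1 nM E2 and incubated 16 h at 37C.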

[11] = qHTS assay to identify small molecule agonists or antagonists of the thyroid stimulating hormone receptor (TSHR) signaling pathway - wild type cell line counter screen (AID 1259384; calls by dose curve)
Procedure, shortened: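 Wild-type Hek293 cells, 800/well, 18 h at 37C, then compound with Ro20-1724 for 30 min RT. cAMP by HTRF (cAMP-d2/anti-cAMP cryptate), 1 h RT, fluorescence read. 15 concentrations, triplicates.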

[12] = target: Thyrotropin receptor (Homo sapiens) (UniProt P16473); assay: qHTS assay to identify small molecule antagonists of the thyroid stimulating hormone receptor (TSHR) signaling pathway (AID 1259385; calls by dose curve; further: nearly all actives have a fitted effect of over 20% in size)
Procedure, shortened: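 TSHR-HEK293 cells (800/well) plated 18 h, then compounds with Ro20-1724 and TSH at 1.5 ng/mL final, 30 min at room temperature. cAMP quantified by HTRF (cAMP-d2/anti-cAMP-cryptate, 1 h); 15 concentrations in triplicate.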

[13] = qHTS assay to identify small molecule agonists of the estrogen receptor alpha (ER-alpha) signaling pathway in the presence of an antagonist - cell viability counter screen (AID 1259386); further: series mostly up to about 92 µM; nearly all actives have a fitted effect of over 30% in size
Procedure, shortened: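 Compounds tested at 15 concentrations for 22 h at 37C alongside 10.0nM (final) ICI-182,780 antagonist, in VM7Luc4E2 cells grown in phenol red-free, charcoal-stripped medium. Viability read by CellTiter-Fluor fluorescence after 1 h reagent incubation.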

[14] = target: Progesterone receptor (Homo sapiens) (UniProt P06401); assay: qHTS assay to identify small molecule agonists of the progesterone receptor (PR) signaling pathway (AID 1346784; calls by dose curve; further: nearly all actives have a fitted effect of over 30% in size)
Procedure, shortened: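 Using charcoal-stripped serum (2%) to limit endogenous steroids, PR-UAS-bla HEK 293T cells received compounds for 16 hr at 37C after 6 hr plating; beta-lactamase FRET fluorescence was recorded following 2 hr substrate loading at room temperature.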

[15] = target: Progesterone receptor (Homo sapiens) (UniProt P06401); assay: qHTS assay to identify small molecule antagonists of the progesterone receptor (PR) signaling pathway (AID 1346795; active means well fitted inhibition curve with a large enough effect in the signal ratio in the repeat runs, not every such curve was filed as active; the % refers to the signal ratio)
Procedure, shortened: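 Inhibition of R5020-induced (1 nM final) beta-lactamase reporter signal in PR-UAS-bla HEK293T cells was scored by FRET fluorescence after overnight (16 hr) compound treatment.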

[16] = qHTS assay to identify small molecule antagonists of the progesterone receptor (PR) signaling pathway - cell viability counter screen (AID 1346798); further: series mostly up to about 92 µM; nearly all actives have a fitted effect of over 50% in size
Procedure, shortened: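 ATP content as viability readout: CellTiter-Glo luminescence, 30 min room temperature, in PR-UAS-bla HEK293T cells after 16 hr compound/R5020 treatment at 37C and 5% CO2.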

[17] = qHTS assay to identify small molecule agonists of the progesterone receptor (PR) signaling pathway - cell viability counter screen (AID 1346799; calls by dose curve; further: nearly all actives have a fitted effect of over 45% in size)
Procedure, shortened: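 Cytotoxicity in PR-bla HEK293T cells: 16 h compound, 37C; CellTiter-Glo added post-FRET read; luminescence after 30 min RT.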

[18] = qHTS assay to identify small molecule agonists of the estrogen receptor beta (ER-beta) signaling pathway - cell viability counter screen (AID 1259380); further: nearly all actives have a fitted effect of over 30% in size
Procedure, shortened: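 Cell viability counter screen: CellTiter-Glo luminescence (30 min, room temperature) measured in the same wells as the beta-lactamase readout, after 16 hr compound exposure at 37C of ER-beta-bla HEK293T cells in 2% charcoal-stripped FBS medium.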

[19] = target: Androgen receptor (Homo sapiens) (UniProt P10275); assay: qHTS assay to identify small molecule agonists of the androgen receptor (AR) signaling pathway in the presence of an antagonist (AID 1259381; calls by dose curve; further: nearly all actives have a fitted effect of over 15% in size)
Procedure, shortened: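 Agonist-mode confirmation run against 3.0 uM final nilutamide: compounds titrated at 15 concentrations onto MDA-kb2 MMTV-luciferase reporter cells. Luminescence measured with ONE-Glo following 16 hr incubation, 37C, 0% CO2.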

[20] = target: Estrogen receptor (Homo sapiens) (UniProt P03372); assay: qHTS assay to identify small molecule agonists of the estrogen receptor alpha (ER-alpha) signaling pathway in the presence of an antagonist (AID 1259383; calls by dose curve; further: top concentration of the series differs between compounds; nearly all actives have a fitted effect of over 15% in size)
Procedure, shortened: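 Agonist-mode confirmation run in the presence of 10.0nM (final) ICI-182,780 antagonist. The reporter was ERE-driven luciferase in VM7Luc4E2 cells, grown in charcoal-stripped serum. Cells were exposed to 15-concentration compound series for 22hr, then ONE-Glo luminescence was read.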
On the % scale 0 is the no-effect control and ±100 the full control effect.

Sequence of Thyrotropin receptor (Homo sapiens) (P16473 whole entry, looked up): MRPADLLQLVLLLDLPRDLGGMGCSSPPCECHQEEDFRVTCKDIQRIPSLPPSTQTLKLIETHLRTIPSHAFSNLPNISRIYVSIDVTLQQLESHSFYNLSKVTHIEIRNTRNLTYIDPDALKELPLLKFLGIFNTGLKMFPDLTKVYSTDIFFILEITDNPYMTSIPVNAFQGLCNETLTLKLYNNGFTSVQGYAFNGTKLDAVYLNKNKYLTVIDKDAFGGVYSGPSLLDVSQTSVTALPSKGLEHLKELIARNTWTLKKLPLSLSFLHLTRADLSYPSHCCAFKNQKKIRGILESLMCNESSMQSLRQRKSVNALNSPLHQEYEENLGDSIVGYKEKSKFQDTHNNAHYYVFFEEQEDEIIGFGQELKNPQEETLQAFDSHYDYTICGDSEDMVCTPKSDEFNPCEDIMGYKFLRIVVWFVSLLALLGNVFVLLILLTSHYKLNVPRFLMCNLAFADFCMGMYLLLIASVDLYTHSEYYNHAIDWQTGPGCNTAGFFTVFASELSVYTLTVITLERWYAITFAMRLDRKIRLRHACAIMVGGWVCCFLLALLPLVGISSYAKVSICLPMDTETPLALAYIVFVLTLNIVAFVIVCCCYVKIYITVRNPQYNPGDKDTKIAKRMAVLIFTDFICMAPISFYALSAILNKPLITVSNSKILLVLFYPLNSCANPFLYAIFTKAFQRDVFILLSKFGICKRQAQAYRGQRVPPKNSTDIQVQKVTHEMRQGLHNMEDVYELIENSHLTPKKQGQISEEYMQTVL
Sequence of Androgen receptor (Homo sapiens) (P10275 whole entry, looked up): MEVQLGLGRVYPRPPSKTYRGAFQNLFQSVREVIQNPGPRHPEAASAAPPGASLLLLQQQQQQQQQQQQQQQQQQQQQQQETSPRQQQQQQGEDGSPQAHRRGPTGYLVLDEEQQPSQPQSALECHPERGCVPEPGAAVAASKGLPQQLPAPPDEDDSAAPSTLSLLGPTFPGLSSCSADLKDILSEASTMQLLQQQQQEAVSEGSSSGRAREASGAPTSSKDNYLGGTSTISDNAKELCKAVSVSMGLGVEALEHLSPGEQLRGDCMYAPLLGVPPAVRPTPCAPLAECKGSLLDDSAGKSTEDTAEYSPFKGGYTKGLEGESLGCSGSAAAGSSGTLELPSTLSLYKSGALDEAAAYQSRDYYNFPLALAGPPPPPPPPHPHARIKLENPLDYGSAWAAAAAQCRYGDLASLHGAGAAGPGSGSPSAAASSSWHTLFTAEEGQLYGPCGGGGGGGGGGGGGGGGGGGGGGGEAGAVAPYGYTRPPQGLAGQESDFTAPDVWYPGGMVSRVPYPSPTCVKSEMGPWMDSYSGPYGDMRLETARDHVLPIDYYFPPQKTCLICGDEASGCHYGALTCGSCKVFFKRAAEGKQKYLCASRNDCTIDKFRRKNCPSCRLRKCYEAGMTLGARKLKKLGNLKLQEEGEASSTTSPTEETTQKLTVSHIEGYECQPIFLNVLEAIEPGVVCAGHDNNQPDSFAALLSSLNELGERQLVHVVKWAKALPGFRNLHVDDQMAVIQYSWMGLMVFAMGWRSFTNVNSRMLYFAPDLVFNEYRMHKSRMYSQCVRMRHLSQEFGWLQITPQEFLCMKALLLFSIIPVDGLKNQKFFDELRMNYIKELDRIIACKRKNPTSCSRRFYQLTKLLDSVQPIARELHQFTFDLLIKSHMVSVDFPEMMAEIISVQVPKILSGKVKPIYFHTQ
Sequence of Estrogen receptor (Homo sapiens) (P03372 whole entry, looked up): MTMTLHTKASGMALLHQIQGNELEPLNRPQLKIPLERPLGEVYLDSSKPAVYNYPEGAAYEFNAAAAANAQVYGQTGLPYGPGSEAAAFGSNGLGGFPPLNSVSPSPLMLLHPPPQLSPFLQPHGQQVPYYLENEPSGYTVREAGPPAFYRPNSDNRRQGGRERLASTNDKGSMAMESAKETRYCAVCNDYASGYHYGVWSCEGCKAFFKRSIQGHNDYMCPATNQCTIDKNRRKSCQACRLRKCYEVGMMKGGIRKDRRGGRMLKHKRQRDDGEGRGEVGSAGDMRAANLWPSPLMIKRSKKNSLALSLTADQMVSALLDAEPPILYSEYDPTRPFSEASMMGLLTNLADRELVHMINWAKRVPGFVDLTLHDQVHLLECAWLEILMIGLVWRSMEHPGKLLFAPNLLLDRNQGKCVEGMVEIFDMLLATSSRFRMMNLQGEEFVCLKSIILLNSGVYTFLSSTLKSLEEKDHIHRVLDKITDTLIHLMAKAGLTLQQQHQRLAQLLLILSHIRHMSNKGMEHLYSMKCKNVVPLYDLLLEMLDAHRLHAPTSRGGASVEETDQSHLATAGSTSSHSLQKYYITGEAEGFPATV
Sequence of Progesterone receptor (Homo sapiens) (P06401 whole entry, looked up): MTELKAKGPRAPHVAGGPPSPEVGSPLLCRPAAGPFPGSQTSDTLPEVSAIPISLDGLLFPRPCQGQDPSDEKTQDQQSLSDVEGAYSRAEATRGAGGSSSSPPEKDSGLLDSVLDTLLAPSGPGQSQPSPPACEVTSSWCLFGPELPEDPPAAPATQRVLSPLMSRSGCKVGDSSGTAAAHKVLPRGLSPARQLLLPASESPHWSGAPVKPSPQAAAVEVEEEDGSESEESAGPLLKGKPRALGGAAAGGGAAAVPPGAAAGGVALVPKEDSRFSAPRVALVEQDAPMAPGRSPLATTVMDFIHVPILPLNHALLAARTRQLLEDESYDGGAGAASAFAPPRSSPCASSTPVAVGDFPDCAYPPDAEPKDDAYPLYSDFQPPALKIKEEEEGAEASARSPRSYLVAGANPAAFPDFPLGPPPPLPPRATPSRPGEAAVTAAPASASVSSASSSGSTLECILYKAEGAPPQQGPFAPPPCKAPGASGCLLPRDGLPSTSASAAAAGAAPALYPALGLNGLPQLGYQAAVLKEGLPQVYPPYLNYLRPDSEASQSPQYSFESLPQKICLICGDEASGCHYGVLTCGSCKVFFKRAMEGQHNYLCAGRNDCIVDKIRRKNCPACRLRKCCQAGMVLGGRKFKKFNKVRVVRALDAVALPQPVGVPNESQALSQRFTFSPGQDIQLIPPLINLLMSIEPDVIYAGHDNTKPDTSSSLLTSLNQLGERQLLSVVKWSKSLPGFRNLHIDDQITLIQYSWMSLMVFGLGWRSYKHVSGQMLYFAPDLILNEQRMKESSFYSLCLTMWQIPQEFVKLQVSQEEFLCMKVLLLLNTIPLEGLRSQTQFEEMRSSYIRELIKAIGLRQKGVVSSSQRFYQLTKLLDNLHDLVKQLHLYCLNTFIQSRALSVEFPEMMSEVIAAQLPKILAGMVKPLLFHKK
Sequence of Estrogen receptor beta (Homo sapiens) (Q92731 whole entry, looked up): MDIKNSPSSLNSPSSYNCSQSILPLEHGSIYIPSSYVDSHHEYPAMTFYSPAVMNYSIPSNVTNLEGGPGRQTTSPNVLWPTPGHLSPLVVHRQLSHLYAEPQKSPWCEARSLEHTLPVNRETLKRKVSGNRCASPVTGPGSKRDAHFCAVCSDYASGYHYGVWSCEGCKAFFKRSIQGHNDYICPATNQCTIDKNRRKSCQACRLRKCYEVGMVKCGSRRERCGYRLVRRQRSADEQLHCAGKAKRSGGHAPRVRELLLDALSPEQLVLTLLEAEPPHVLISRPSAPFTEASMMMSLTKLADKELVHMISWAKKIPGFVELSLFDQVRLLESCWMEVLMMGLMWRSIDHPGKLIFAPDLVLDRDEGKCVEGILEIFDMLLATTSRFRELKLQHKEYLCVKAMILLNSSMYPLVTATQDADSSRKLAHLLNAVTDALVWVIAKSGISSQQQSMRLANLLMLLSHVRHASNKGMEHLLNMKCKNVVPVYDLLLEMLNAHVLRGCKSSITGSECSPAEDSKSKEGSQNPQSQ

CC(N)CCCC(C)(C)O (stereo not given)
inactive: Potency [1] | outcome [2] | outcome [3] | outcome [4] | outcome [5] | Potency [6] | Potency [7] | Potency [8] | outcome [9] | outcome [10] | outcome [11] | outcome [12] | outcome [13] | Potency [14] | Potency [15]

CC(C)NCC(O)c1ccc2ccccc2c1 (stereo not given)
inactive: Potency [1] | outcome [2] | outcome [3] | outcome [4] | outcome [5] | Potency [6] | Potency [7] | Potency [8] | outcome [9] | outcome [10] | outcome [11] | outcome [12] | outcome [13] | Potency [14] | Potency [15] | outcome [16] | outcome [17]

CCn1cc(C(=O)O)c(=O)c2cnc(N3CCCC3)nc21
inactive: activity change, negative = inhibition [1] 0.504% [at 8.39 µM] | activity change, negative = cytotoxicity [2] 0.53% [at 8.39 µM] | viability change, negative = cytotoxic [3] -0.379% [at 8.39 µM] | viability change, negative = cytotoxic [4] -1.09% [at 8.39 µM] | activity change [5] 1.04% [at 8.39 µM] | activity change, negative = inhibition [6] 29.2% [at 8.39 µM] | activation [7] 4.52% [at 8.39 µM] | activity, negative = inhibition [8] 15.3% [at 8.39 µM] | activity change, negative = cytotoxicity [9] 0.387% [at 8.39 µM] | activity change, negative = cytotoxicity [18] 2.48% [at 8.39 µM] | activity change, negative = cytotoxicity [10] 13.9% [at 8.39 µM] | cAMP activity change [11] -5.06% [at 8.39 µM] | activity change, negative = inhibition [12] -0.0847% [at 8.39 µM] | activity change, negative = cytotoxicity [13] -1.71% [at 8.39 µM] | activation [14] 0.947% [at 8.39 µM] | activity change, negative = inhibition [15] 1.66% [at 8.39 µM] | activity change, negative = cytotoxicity [16] 1.24% [at 8.39 µM]

O=C(O)CSCC(=O)NC1CCSC1=O (stereo not given)
inactive: Potency [1] | outcome [2] | outcome [3] | outcome [4] | outcome [5] | Potency [6] | Potency [7] | Potency [8] | outcome [9] | outcome [19] | outcome [10] | outcome [11] | outcome [12] | Potency [15] | outcome [16]

CC(C)C[C@@H]1[C@H](c2ccccc2)OC(=O)N1CCCN1CCCCCC1
inactive: Potency [1] | outcome [2] | outcome [3] | outcome [4] | outcome [5] | Potency [6] | Potency [7] | Potency [8] | outcome [9] | outcome [18] | outcome [19] | outcome [10] | Potency [20] | outcome [11] | outcome [12] | outcome [13] | Potency [14] | Potency [15]

COC(=O)CCCCC(CCSS/C(CCO)=C(\C)N(C=O)Cc1cnc(C)nc1N)SC(C)=O (stereo not given)
inactive: Potency [1] | outcome [2] | outcome [3] | outcome [4] | outcome [5] | Potency [6] | Potency [7] | Potency [8] | outcome [9] | outcome [18] | outcome [19] | outcome [10] | Potency [20] | outcome [11] | outcome [13] | Potency [14] | Potency [15] | outcome [16] | outcome [17]

CC(=O)OCC(=O)Nc1cc(C#N)cc(NC(=O)COC(C)=O)c1Cl
inactive: Potency [1] | outcome [2] | outcome [3] | outcome [4] | outcome [5] | Potency [6] | Potency [7] | Potency [8] | outcome [9] | outcome [18] | outcome [10] | Potency [20] | outcome [11] | outcome [13] | outcome [16] | outcome [17]

C=C(C)c1cccc(C(C)(C)N=C=O)c1
inactive: Potency [1] | outcome [2] | outcome [3] | outcome [4] | outcome [5] | Potency [6] | Potency [7] | Potency [8] | outcome [9] | outcome [18] | outcome [10] | Potency [20] | outcome [11] | outcome [12] | outcome [13] | Potency [14] | outcome [16] | outcome [17]
